This passage reports outcome and AC50 results from PubChem BioAssay (EPA / NIEHS).

“And” between values parts separate entries of the source, which are not always exact repeats. Equal entries are not always repeated. Some compounds were tested as several samples or in several runs, with calls that do not always agree. The source made the active and inactive calls. Rule for the calls: active = hit-call score of the fitted dose curve at least 0.9, where 1 is the maximum; inactive = score below 0.9.

Tested on in the first experiment: not listed separately
The experiment can be described thus: ATG_NFI_CIS: Attagene CIS-FACTORIAL HepG2 Assay for human Nuclear Factor I (NFI) (AID 2282989). The conditions noted are these: HepG2 cis-regulatory reporter, NFI response element transcription; actives raise or lower the signal. In outline: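 Endogenous TF activity in HepG2 cells transiently transfected with cis-element-driven multiplexed reporter units, read 24 h after dosing. Reporter mRNA quantified by RT-PCR, 6-FAM labelling, HpaI digestion and capillary electrophoresis; bidirectional fit versus DMSO.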
Consider `CCCCOC(=O)C(C)OC(=O)CCC` (stereo not drawn), for which the outcome was inactive.
Still for that read-out and setting: the result for `C/C=C(\C)C(=O)OC/C=C(\C)CCC=C(C)C` reads “inactive”; that for `CC(C)N(c1ccccc1)C(C)C`, “inactive”; that for `OCCCO`, “inactive”.
The same measure, in the same setting: the result for `COc1ccc(OC)cc1` reads “inactive”.
Broadly, the AC50 is the midpoint of the concentration-response curve, whichever way the signal moves. Turning to `C[C@H](CCC(=O)O)[C@H]1CC[C@H]2[C@@H]3CC[C@@H]4C[C@H](O)CC[C@]4(C)[C@H]3CC[C@]12C`, the half-maximal activity concentration (AC50) was 100 µM (active).
As for `CC(C)COC(=O)c1ccccc1O`, the compound was classed as inactive.
On to `c1coc(CNc2ncnc3nc[nH]c23)c1`, for which the outcome was inactive.
Consider `O=C(OCc1ccccc1)c1ccccc1O`, for which the AC50 is 178 µM (active).
For the compound `CC(=O)CCC(=O)O`, the compound was called inactive.
Same read-out and setting: then `CC1=CC(O)CC(C)(C)C1` (stereo not drawn), with “inactive”.
Still for that read-out and setting: the result for `CCCC[N+](C)(CCCC)CCCC` reads “inactive”; that for `N=C1N=C(N)c2ccccc21`, “inactive”; that for `[Cu+]`, “inactive”.
With `CCOC(=O)CC(C)C`, the outcome was inactive.
The same measure, in the same setting: the result for `C1=COCCC1` reads “inactive”.
Turning to `NC(N)=NC(N)=NCCc1ccccc1`, the call was inactive.
Still for that read-out and setting: the result for `CC(C)(C)c1cc(CCC(=O)OCCSCCOC(=O)CCc2cc(C(C)(C)C)c(O)c(C(C)(C)C)c2)cc(C(C)(C)C)c1O` reads “inactive”; that for `O=C(C=Cc1ccccc1)OCCCc1ccccc1`, “inactive”; that for `CC1COC(=O)O1` (stereo not drawn), “inactive”.
With `CC/C=C\C#N`, the compound was classed as inactive.
The same measure, in the same setting: the result for `CCCCCCC(C)O` (stereo not drawn) reads “inactive”; that for `CC(C)(C)c1cccc(O)c1`, “inactive”.
`CCCCCCCCOC(=O)c1ccc(O)cc1`: the compound was classed as inactive.
The same measure, in the same setting: then `NC(=O)c1cnccn1`, with “inactive”; and `CCCCCCCCCCCCN1CCOCC1`, with “inactive”.
As to `O=C(c1ccc(OCCN2CCCCC2)cc1)c1c(-c2ccc(O)cc2)sc2cc(O)ccc12`, the AC50 is 8.99 µM (active) and 16.7 µM (active); the call was inactive.
In the case of `CC/C(=C(\c1ccccc1)c1ccc(OCCN(C)C)cc1)c1ccccc1`, the result was inactive.
The same measure, in the same setting: the result for `NC(N)=S` reads “inactive”.

For the next experiment, the target named is Myc proto-oncogene protein (Homo sapiens) (UniProt P01106). In words: ATG_Myc_CIS: Attagene CIS-FACTORIAL HepG2 Assay for human Myelocytomatosis (Myc) Proto-Oncogene Transcription Factor (AID 2282990). The conditions noted are these: HepG2, Attagene cis-reporter transcription factor activity; actives raise or lower the signal. The method in brief: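 Cells of the HepG2 human liver line bear multiple cis-driven reporter transcription units. Reporter mRNA after 24 h exposure is reverse-transcribed, amplified, labelled and resolved by capillary electrophoresis, with gain- or loss-of-signal fitting relative to DMSO.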
Myc proto-oncogene protein (Homo sapiens), sequence (P01106 whole entry, looked up): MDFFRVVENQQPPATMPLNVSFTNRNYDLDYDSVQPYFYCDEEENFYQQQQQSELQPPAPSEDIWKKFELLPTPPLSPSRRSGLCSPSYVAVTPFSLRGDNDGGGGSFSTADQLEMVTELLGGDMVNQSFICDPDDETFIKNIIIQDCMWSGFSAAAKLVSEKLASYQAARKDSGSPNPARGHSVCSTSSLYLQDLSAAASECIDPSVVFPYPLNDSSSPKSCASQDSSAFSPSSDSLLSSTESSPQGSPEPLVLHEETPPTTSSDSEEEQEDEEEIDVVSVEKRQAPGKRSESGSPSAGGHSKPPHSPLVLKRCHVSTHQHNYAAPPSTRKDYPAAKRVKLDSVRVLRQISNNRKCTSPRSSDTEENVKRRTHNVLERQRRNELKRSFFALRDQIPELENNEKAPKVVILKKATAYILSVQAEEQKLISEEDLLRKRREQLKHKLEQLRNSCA
In the case of `CCCCOC(=O)C(C)OC(=O)CCC` (stereo not drawn), the call was inactive.
As to `CC(=N[Si](C)(C)C)O[Si](C)(C)C`, the result was inactive.
For the compound `C/C=C(\C)C(=O)OC/C=C(\C)CCC=C(C)C`, the compound was classed as inactive.
`CC(C)N(c1ccccc1)C(C)C`: the result was inactive.
Consider `OCCCO`, for which the outcome was inactive.
Turning to `Nc1ccc(N)c([N+](=O)[O-])c1`, the compound was classed as inactive.
For the compound `CC(C)COC(=O)c1ccccc1O`, the result was inactive.
On the same count and under the same terms, the result for `c1coc(CNc2ncnc3nc[nH]c23)c1` reads “inactive”.
As for `O=C(OCc1ccccc1)c1ccccc1O`, the outcome was inactive.
Still for that read-out and setting: then `CC(=O)CCC(=O)O`, with “inactive”; and `N=C1N=C(N)c2ccccc21`, with “inactive”; and `CC(=O)c1ccc(C)cc1`, with “inactive”.
The same measure, in the same setting: the result for `CCOC(=O)CC(C)C` reads “inactive”.
Still for that read-out and setting: then `C1=COCCC1`, with “inactive”.
As for `NC(N)=NC(N)=NCCc1ccccc1`, the outcome was inactive.
Same read-out and setting: the result for `CC(C)(C)c1cc(CCC(=O)OCCSCCOC(=O)CCc2cc(C(C)(C)C)c(O)c(C(C)(C)C)c2)cc(C(C)(C)C)c1O` reads “inactive”; that for `O=C(C=Cc1ccccc1)OCCCc1ccccc1`, “inactive”; that for `CC/C=C\CCOC(=O)C(C)C`, “inactive”.
With `CC1COC(=O)O1` (stereo not drawn), the compound was called inactive.
`CC/C=C\C#N`: the compound was called inactive.
Still for that read-out and setting: then `CCCCCCC(C)O` (stereo not drawn), with “inactive”; and `CC(C)(C)c1cccc(O)c1`, with “inactive”.
As for `CC(C)(O)C(=O)c1ccc(OCCO)cc1`, the compound was called inactive.
On to `Cc1ccc(C(C)(C)O)cc1`, for which the outcome was inactive.
As to `CCCCCCCCOC(=O)c1ccc(O)cc1`, the outcome was inactive.
`NC(=O)c1cnccn1`: the outcome was inactive.
Take `CCCCCCCCCCCCN1CCOCC1`: the result was inactive.
The same measure, in the same setting: then `O=C(c1ccc(OCCN2CCCCC2)cc1)c1c(-c2ccc(O)cc2)sc2cc(O)ccc12`, with “inactive”.
Regarding `NC(N)=S`, the outcome was inactive.

Tested on in another experiment: not listed separately
In words: ATG_NF_kB_CIS: Attagene CIS-FACTORIAL HepG2 Assay for human Nuclear Factor Kappa B (NF-kB) (AID 2282991). The conditions noted are these: HepG2 Attagene cis-factorial NF-kB reporter mRNA; actives raise or lower the signal. The method in brief: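 Readout is reporter transcript level, gain or loss versus DMSO, measured 24 h post-dose via RT-PCR, fluorescent labelling and capillary electrophoresis. Human HepG2 liver cells carried transiently transfected CIS reporter constructs reflecting endogenous factors.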
With `CCCCOC(=O)C(C)OC(=O)CCC` (stereo not drawn), the outcome was inactive.
Same read-out and setting: the result for `CC(=N[Si](C)(C)C)O[Si](C)(C)C` reads “inactive”.
`CC(C)N(c1ccccc1)C(C)C`: the call was inactive.
Turning to `OCCCO`, the result was inactive.
On to `COc1ccc(OC)cc1`, for which the compound was called inactive.
On to `CC(C)COC(=O)c1ccccc1O`, for which the outcome was inactive.
Still for that read-out and setting: the result for `O=C(OCc1ccccc1)c1ccccc1O` reads “inactive”; that for `CC1=CC(O)CC(C)(C)C1` (stereo not drawn), “inactive”; that for `CC(=O)c1ccc(C)cc1`, “inactive”.
On to `C1=COCCC1`, for which the result was inactive.
Consider `NC(N)=NC(N)=NCCc1ccccc1`, for which the call was inactive.
The same measure, in the same setting: then `CC(C)(C)c1cc(CCC(=O)OCCSCCOC(=O)CCc2cc(C(C)(C)C)c(O)c(C(C)(C)C)c2)cc(C(C)(C)C)c1O`, with “inactive”; and `O=C(C=Cc1ccccc1)OCCCc1ccccc1`, with “inactive”; and `CC/C=C\CCOC(=O)C(C)C`, with “inactive”.
For `CC/C=C\C#N`, the outcome was inactive.
Consider `CC(C)(C)c1cccc(O)c1`, for which the outcome was inactive.
In the case of `CC(C)(O)C(=O)c1ccc(OCCO)cc1`, the call was inactive.
Still for that read-out and setting: then `Cc1ccc(C(C)(C)O)cc1`, with “inactive”; and `CCCCCCCCOC(=O)c1ccc(O)cc1`, with “inactive”.
The same measure, in the same setting: then `NC(=O)c1cnccn1`, with “inactive”; and `CCCCCCCCCCCCN1CCOCC1`, with “inactive”; and `O=C(c1ccc(OCCN2CCCCC2)cc1)c1c(-c2ccc(O)cc2)sc2cc(O)ccc12`, with “inactive”.
For the compound `CC/C(=C(\c1ccccc1)c1ccc(OCCN(C)C)cc1)c1ccccc1`, the outcome was inactive.

Tested on in another experiment: not listed separately
In words: ATG_NRF2_ARE_CIS: Attagene CIS-FACTORIAL HepG2 Assay for human Nuclear Factor Erythroid 2 Related Factor 2 (NFR2) response to Antioxidant Response Elements (ARE) (AID 2282992). The conditions noted are these: HepG2 Attagene ARE/NRF2 reporter, transcription factor activity; actives raise or lower the signal. The method in brief:
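Readout: reporter mRNA quantified by RT-PCR plus FAM-labelled primer extension, HpaI digestion and capillary electrophoresis, 24 h after dosing transfected HepG2 cells. Gain or loss of signal is fitted bidirectionally against DMSO baseline.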
For `CCCCOC(=O)C(C)OC(=O)CCC` (stereo not drawn), the call was inactive.
For the compound `C/C=C(\C)C(=O)OC/C=C(\C)CCC=C(C)C`, the concentration at half-maximal activity (AC50) was 100 µM (active).
For the compound `CC(C)N(c1ccccc1)C(C)C`, the call was inactive.
`OCCCO`: the result was inactive.
Turning to `COc1ccc(OC)cc1`, the outcome was inactive.
`C[C@H](CCC(=O)O)[C@H]1CC[C@H]2[C@@H]3CC[C@@H]4C[C@H](O)CC[C@]4(C)[C@H]3CC[C@]12C`: the AC50 was 45.4 µM (active).
With `CC(C)COC(=O)c1ccccc1O`, the compound was called inactive.
As to `c1coc(CNc2ncnc3nc[nH]c23)c1`, the concentration at half-maximal activity (AC50) was 33.8 µM (active).
The same measure, in the same setting: the result for `O=C(OCc1ccccc1)c1ccccc1O` reads 64.4 µM (active).
For the compound `CC(=O)CCC(=O)O`, the outcome was inactive.
On to `CC1=CC(O)CC(C)(C)C1` (stereo not drawn), for which the call was inactive.
Still for that read-out and setting: the result for `N=C1N=C(N)c2ccccc21` reads “inactive”.
In the case of `[Cu+]`, the half-maximal activity concentration (AC50) was 2.29 µM (active).
With `CC(=O)c1ccc(C)cc1`, the compound was classed as inactive.
The same measure, in the same setting: then `CCOC(=O)CC(C)C`, with “inactive”.
In the case of `NC(N)=NC(N)=NCCc1ccccc1`, the concentration at half-maximal activity (AC50) is 6.3 µM (active).
As to `CC(C)(C)c1cc(CCC(=O)OCCSCCOC(=O)CCc2cc(C(C)(C)C)c(O)c(C(C)(C)C)c2)cc(C(C)(C)C)c1O`, the outcome was inactive.
In the case of `O=C(C=Cc1ccccc1)OCCCc1ccccc1`, the half-maximal activity concentration (AC50) was 58 µM (active).
For `CC/C=C\CCOC(=O)C(C)C`, the result was inactive.
Same read-out and setting: then `CC1COC(=O)O1` (stereo not drawn), with “inactive”; and `CC/C=C\C#N`, with “inactive”.
Still for that read-out and setting: then `CCCCCCC(C)O` (stereo not drawn), with “inactive”; and `CC(C)(O)C(=O)c1ccc(OCCO)cc1`, with “inactive”.
Same read-out and setting: the result for `Cc1ccc(C(C)(C)O)cc1` reads “inactive”; that for `CCCCCCCCOC(=O)c1ccc(O)cc1`, “inactive”.
As to `CCCCCCCCCCCCN1CCOCC1`, the AC50 was 33.4 µM (active).
`O=C(c1ccc(OCCN2CCCCC2)cc1)c1c(-c2ccc(O)cc2)sc2cc(O)ccc12`: the AC50 was 6.44 µM (active) [middle of 4 runs] and the compound was classed as inactive.
The matching figures for `CC/C(=C(\c1ccccc1)c1ccc(OCCN(C)C)cc1)c1ccccc1`: 3.05 µM (active) [middle of 4 runs] and “inactive”.
On to `NC(N)=S`, for which the outcome was inactive.
